Drawing on PubChem BioAssay (NCI), this text covers growth for 38 compounds.

The structures appear in SMILES notation. This is part of a sample that, as a whole, favours compounds with a hit. Of some 83,000 tested, about 20% had one in any assay.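 Negative percent growth values reflect cell death: -40 means 40% of the cells present at the start died, and -100 means all died.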 Unmarked numbers belong to inactive results. The source made the active and inactive calls. How the source made its calls: active means growth percent below 10; inactive means the rest.

One test concerns OVCAR-4 ovarian. The test can be described thus: NCI-60 one-dose screen, 48 h (100 = growth as untreated, 0 = no growth, -100 = all killed). The following applies: 10 µM unless noted.
For the compound `Cc1ccc(NC(=O)c2cccc(CN3CCN(C)CC3)c2)cc1Oc1ccc(-c2[nH]nc3ncnc(N)c23)cc1`, the growth is 81.9%.

For `O=C1c2c(c3c4cc(Br)ccc4[nH]c3c3ccc4ccccc4c23)C(=O)N1CCN1CCCCC1`, the growth was 95.2%.

Regarding `CC(C)(C)OC(=O)N1CCN(S(=O)(=O)/N=C2\NC(=O)NC2=C(Cl)Cl)CC1`, the growth is 100%.

A further test has as its system SK-OV-3 ovarian. The test is described as above. As to conditions: 10 µM unless noted.
As to `CCNC(=O)Oc1ccc(/C(=C(/C)c2ccc(Cl)cc2)c2ccc(OCCN3CCCC3)cc2)cc1`, the growth was 106%.

As for `Cc1cc(NS(=O)(=O)c2ccc(-c3cnc(C4CC4)o3)cc2)ccc1I`, the growth was 66.2%.

Consider `C[C@H]1[C@H](C)CC[C@]2(COC(=O)c3cccnc3)CC[C@]3(C)C(=CC[C@@H]4[C@@]5(C)CCCNC(C)(C)[C@@H]5CC[C@]43C)[C@H]12`, for which the growth is 92.5%.

On to `C#CCOc1ccc(C(Nc2ccc(OC)cc2)c2nnnn2C2CCCCC2)cc1` (centres undefined), for which the growth is 118%.

As to `O=C(Nc1cccc(Cl)c1)Nc1nc2ccc(-c3cccc4ccccc34)cc2s1`, the growth was 66.8%.

In the case of `O=C(Nc1ccc(Cl)cc1)Nc1nc2ccc([N+](=O)[O-])cc2s1`, the growth was -12.3% (active).

Turning to `O=C(Nc1ccccc1)Nc1nc2ccc([N+](=O)[O-])cc2s1`, the growth was -7.62% (active).

In the case of `Cc1cc(Cl)cc(NS(=O)(=O)c2ccc(-c3cnc(C4CC4)o3)cc2)c1`, the growth was 72.8%.

As to `CCOC(=O)C1=C(C)Nc2nc3ccccc3n2C1c1cccc(Br)c1` (centres undefined), the growth is 93.6%.

For another test, the system named is IGROV1 ovarian. Described as above. As to conditions: 10 µM unless noted.
As to `CCN1C(=O)N(CC)C2SC(N/N=C/c3cccs3)=NC21` (centres undefined), the growth was 23.7%.

Consider `O=C1NC(=O)/C(=C/c2ccc(OCc3cc4ccccc4nc3Cl)cc2)S1`, for which the growth was 108%.

Take `O=C(NNc1nc2cc(F)c(F)cc2n2cccc12)c1ccncn1`: the growth is 15.7%.

In the case of `C#C[C@]1(O)CC[C@H]2[C@@H]3CC=C4c5sc(Nc6nc(C)cc(OC)n6)nc5CC[C@]4(C)[C@H]3CC[C@@]21C`, the growth is 66%.

Regarding `CCNC(=O)Oc1ccc(/C(=C(/C)c2ccc(Cl)cc2)c2ccc(OCCN3CCCC3)cc2)cc1`, the growth was 78.1%.

`O=C(NNc1nc2cc(F)c(F)cc2n2cccc12)c1cccnn1`: the growth was 14.4%.

As for `O=C(O)CNS(=O)(=O)c1ccc(Oc2ccc(S(=O)(=O)NCC(=O)O)cc2)cc1`, the growth is 104%.

For `Cc1cc(NS(=O)(=O)c2ccc(-c3cnc(C4CC4)o3)cc2)ccc1I`, the growth was 36.7%.

On to `COc1ccc(C(=O)c2c(N)c(C#N)cn2-c2cccc(OC)c2)cc1`, for which the growth was 32%.

Regarding `COc1ccc(CCN2C(=O)CSC2=S)cc1OC`, the growth is 102%.

Consider `Cc1ccc(/C=C/CC(=O)Nc2ccc(C(=O)Nc3ccc(F)cc3N)cc2)cn1`, for which the growth was 65.5%.

`O=C(NNc1nc2cc(F)cc(F)c2n2cccc12)c1ccncn1`: the growth was 15.1%.

With `C[C@H]1[C@H](C)CC[C@]2(COC(=O)c3cccnc3)CC[C@]3(C)C(=CC[C@@H]4[C@@]5(C)CCCNC(C)(C)[C@@H]5CC[C@]43C)[C@H]12`, the growth was 65%.

In the case of `Fc1ccccc1/C=C(/C1=NCCN1)n1cnc2ccccc21`, the growth is 95.6%.

Turning to `COc1ccc(CN2C(=O)/C(=C/c3nc(CO)cs3)SC2=S)cc1`, the growth is 89.9%.

Consider `O=C(Nc1cc(F)cc2cccnc12)c1cnc(N2CCOCC2)cn1`, for which the growth is 25.5%.

Take `CC1OC(O[C@@H]2[C@H](O)C(CO)OC(O[C@H]3COC(O[C@H]4CC[C@]5(C)[C@H]6CC[C@]78OC[C@@]9(CCC(C)(C)C[C@H]97)[C@H](O)C[C@@]8(C)[C@]6(C)CC[C@H]5C4(C)C)[C@@H](OC4OC(CO)[C@@H](O)[C@@H](O)[C@@H]4O)[C@@H]3O)[C@H]2OC2OC[C@@H](O)[C@@H](O)[C@@H]2O)[C@@H](O)[C@@H](O)[C@H]1O` (some centres undefined): the growth is -66.3% (active).

`C#C[C@]1(O)CC[C@H]2[C@@H]3CC=C4c5sc(Nc6cccc(Cl)n6)nc5CC[C@]4(C)[C@H]3CC[C@@]21C`: the growth was 35.6%.

Take `Cc1ccc(/C=C/CC(=O)Nc2ccc(C(=O)Nc3ccc(F)cc3N)nc2)cn1`: the growth was 43.9%.

With `O=C1[C@@H]2Cc3c([nH]c4ccccc34)[C@H](c3c(Cl)cccc3Cl)N2C(=O)CN1C1CCN(Cc2ccccc2)CC1`, the growth was 24.6%.

Regarding `C#CCOc1ccc(C(Nc2ccc(OC)cc2)c2nnnn2C2CCCCC2)cc1` (centres undefined), the growth is 91.6%.

Turning to `COc1cc(C(=O)c2cc(C(C)=O)c3c4ccccc4ccn23)cc(OC)c1OC`, the growth was 52.6%.

Regarding `Cc1[nH]nc2ccc(-c3nc4cnc(N5CCN(C)CC5)cn4c3Nc3ccc(F)cc3Br)cc12`, the growth is 59.7%.

For `O=C(Nc1cccc(Cl)c1)Nc1nc2ccc(-c3cccc4ccccc34)cc2s1`, the growth is 55.2%.

Consider `Cc1cc(C(=O)Nc2ccc(SC#N)cc2)c(C)o1`, for which the growth was 88.9%.

Consider `O=C(NNc1nc2cc(F)c(F)cc2n2cccc12)c1ncccn1`, for which the growth was 20.5%.

For the compound `CN1CCN(c2ccc(NC(=O)Nc3ccc4c(ccn4-c4cccc(C(N)=O)n4)c3)cc2C(F)(F)F)CC1`, the growth was 80.1%.

In the case of `O=C(Nc1ccc(Cl)cc1)Nc1nc2ccc([N+](=O)[O-])cc2s1`, the growth is 14.7%.

On to `NC(=O)c1c(NC(=O)c2cccc(OC(F)(F)F)c2)sc2c1CCC(=O)C2`, for which the growth was 36.4%.

`O=C(/C=C1\C=CN(CCCCO)c2ccccc21)n1ccc2ccccc21`: the growth was 89.2%.

With `O=C1c2c(c3c4cccnc4[nH]c3c3ccc4ccccc4c23)C(=O)N1CCN1CCNCC1`, the growth was 51.7%.

For `O=C(Nc1ccccc1)Nc1nc2ccc([N+](=O)[O-])cc2s1`, the growth was 19.7%.

Regarding `Cc1cc(Cl)cc(NS(=O)(=O)c2ccc(-c3cnc(C4CC4)o3)cc2)c1`, the growth is 33.2%.

For `CCOC(=O)C1=C(C)Nc2nc3ccccc3n2C1c1cccc(Br)c1` (centres undefined), the growth is 77.4%.

As for `CCOC(=O)c1nn(-c2ccc(C)cc2)c(=O)c2c(N)c(C#N)c(-c3ccc(OC)cc3)cc12`, the growth is 80.2%.

With `Cc1ccc(NC(=O)c2cccc(CN3CCN(C)CC3)c2)cc1Oc1ccc(-c2[nH]nc3ncnc(N)c23)cc1`, the growth was 63.3%.

Turning to `O=C1c2c(c3c4cc(Br)ccc4[nH]c3c3ccc4ccccc4c23)C(=O)N1CCN1CCCCC1`, the growth is 59.8%.
